Laboratory results reported in the supplement of paper PMC11006884.
Targets with a hit are over-represented here; the source holds about 6,500 in all. About 2% of all pairs of compound and target were hits.

Compound: COC(=O)C#Cc1ccccc1 [methyl 3-phenylpropiolate]
Assay: log2 ratio of iodoacetamide-alkyne labeling of the cysteine site, DMSO over compound (competition); higher = stronger covalent engagement of the cysteine by the compound, active = 1 or more
Conditions: 500 µM; treatment time 1 h; system: HEK293T cell lysate
How it was run: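 The log2 competition ratio per cysteine is defined as mean reporter intensity in control channels over mean reporter intensity in compound channels. Lysate from HEK293T cells (2 mg/mL) received electrophile (500 µM) or vehicle for 1 h at ambient temperature, followed by iodoacetamide alkyne for 1 h. Samples were clicked to sCIP-TMT reagents, pooled, trypsin-digested overnight at 37 °C, streptavidin-enriched, acid-eluted and run on Orbitrap Eclipse LC-MS/MS with FAIMS, with quantification in FragPipe. Three replicates with duplicate channels were used, and any cysteine quantified in only one replicate was excluded.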

Target | log2 ratio of iodoacetamide-alkyne labeling
UniProt Q86YR5_C515 | 1.7 (active)
DNAJB14 C77 (UniProt Q8TBM8) | 1.08 (active)
CCT7 C310 (UniProt Q99832) | 0.193 (inactive)
CPNE1 C53 (UniProt Q99829) | -0.0731 (inactive)
UniProt Q86Y56_C173 | 0.779 (inactive)
IPO4 C350 (UniProt Q8TEX9) | 0.564 (inactive)
VPS8 C1371 (UniProt Q8N3P4) | 0.234 (inactive)
SECISBP2L C544 (UniProt Q93073) | 0.341 (inactive)
UniProt Q99590_C478 | 0.396 (inactive)
UniProt Q6ZS17_C1137 | 0.0366 (inactive)
SMAP2 C196 (UniProt Q8WU79) | 0.318 (inactive)
CRBN C78 (UniProt Q96SW2) | 0.133 (inactive)
ISOC2 C84 (UniProt Q96AB3) | 0.179 (inactive)
NGLY1 C197 (UniProt Q96IV0) | 0.0457 (inactive)
ZNF428 C93 (UniProt Q96B54) | 0.191 (inactive)
DARS2 C371 (UniProt Q6PI48) | 0.442 (inactive)
PARG C515 (UniProt Q86W56) | 1.16 (active)
LUZP1 C594 (UniProt Q86V48) | 1.19 (active)

Target | log2 ratio of iodoacetamide-alkyne labeling
UniProt Q7LBC6_C1451 | 0.513 (inactive)
CPPED1 C54 (UniProt Q9BRF8) | 1.01 (active)
ARL6IP6 C48 (UniProt Q8N6S5) | 0.392 (inactive)
TRMT2A C463 (UniProt Q8IZ69) | 1.1 (active)
ADO C258 (UniProt Q96SZ5) | 0.15 (inactive)
UniProt Q8IX01_C183 | 0.451 (inactive)
UBR2 C1619 (UniProt Q8IWV8) | 0.0476 (inactive)
DHX29 C1025 (UniProt Q7Z478) | 0.0649 (inactive)
MACROD1 C199 (UniProt Q9BQ69) | -0.0967 (inactive)
KHSRP C296 (UniProt Q92945) | 0.00483 (inactive)
UniProt Q8WUQ7_C699 | 0.0859 (inactive)
PHIP C612 (UniProt Q8WWQ0) | -0.25 (inactive)
NIPBL C1876 (UniProt Q6KC79) | 0.17 (inactive)
UniProt Q7RTV0_C46 | 0.211 (inactive)
UniProt Q8IX01_C656 | 2.27 (active)
DPF1 C149 (UniProt Q92782) | 0.289 (inactive)
RDH13 C30 (UniProt Q8NBN7) | 0.116 (inactive)
